According to paper PMC5540273 (PLoS ONE, 2017):

What follows are compounds tested on MARK2. Settings: concentration: 1 μM, replicates: in singlicate; n = 1.
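Also: KINOMEscan kinase panel screen.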

Row | Structure (SMILES) | %Inh [%]
1 | CC(C)(C)c1ccc2nccc(Nc3cccc(O)c3)c2c1 [GW856795] | 2
2 | COc1cc2c(cc1OCCN1CCNCC1)ncc1c3ccc(C#N)cc3[nH]c21 | 8
3 | COc1cc(Nc2nccc(-c3c(-c4cccc(NC(=O)c5c(F)cccc5F)c4)nn4ccccc34)n2)cc(OC)c1OC [GSK323521] | 0
4 | Cc1ccc(S(=O)(=O)Nc2ccc(Nc3nccc(Nc4cccc5[nH]ncc45)n3)cc2)cc1 [GSK581271] | 0
5 | CCc1ccc(-c2ccc3c(c2)-c2c(cnn2C)S(=O)(=O)N3C)cc1 | 0
6 | O=C(Nc1cccc(-c2nn3ncccc3c2-c2ccnc(Nc3ccccc3)n2)c1)c1c(F)cccc1F [GSK198271] | 0
7 | Fc1ccc(-c2ncn(C3CCNCC3)c2-c2ccnc(Oc3ccc(-c4ccccc4)cc3)n2)cc1 [SB-245391] | 23
8 | CN(c1ccc(NC(=O)Nc2cc(C(F)(F)F)ccc2F)cc1)c1ccnc(Nc2ccc(S(N)(=O)=O)cc2)n1 [GW809893] | 22
9 | CC(=O)Nc1nc2cnc(Nc3cc(NC(=O)c4cccc(C5(C#N)CC5)c4Cl)ccc3C)nc2s1 | 19
10 | Cl.c1ccc(-c2ccc3c(Nc4ccc5[nH]ncc5c4)ccnc3c2)nc1 [GW440137] | 0
11 | COc1cc(Nc2ncc3c(C)nc(-c4cc5ccccc5[nH]4)n3n2)cc(OC)c1OC [GW869516] | 11
12 | COC(=O)Nc1nc2ccc(Oc3ccc(NC(=O)Nc4cc(C(F)(F)F)ccc4F)cc3)cc2n1C.Cl [GW692089] | 0
13 | Nc1n[nH]c2cnc(-c3ccccc3)cc12 [SB-642124] | 0
14 | COc1cc(Nc2nccc(N3CCC(NC(=O)Nc4cccc(C(C)=O)c4)C3)n2)cc(OC)c1OC (stereo not shown) [GSK1379753] | 0
15 | O=C(NC1CCN(c2ccnc(Nc3ccc(F)cc3)n2)C1)c1cc2ccccc2s1 (stereo not shown) [GSK1379716] | 0
16 | c1ccc(-c2cnc3nccnn23)cc1 [AH20685] | 0
17 | Nc1ncnc2c1nc(-c1ccccc1)n2-c1ccccc1 [SKF-97293] | 0

Row | Structure (SMILES) | %Inh [%]
18 | CN(C)Cc1ccc(-c2ccc3c(Nc4ccc(Oc5ccccn5)cc4)ccnc3c2)o1 [GW567148] | 0
19 | COc1cc(Nc2nccc(N3CCC(NC(=O)c4cc5ccccc5s4)C3)n2)cc(OC)c1OC (stereo not shown) [GSK1379760] | 12
20 | Cl.Cl.NCC(NCc1ccc(-c2ccnc3[nH]ccc23)s1)c1ccccc1 (stereo not shown) [GSK1321565] | 0
21 | Cl.NC(=O)c1cccc(Nc2nccc(Nc3ccc(Oc4c(Cl)cccc4Cl)c(Cl)c3)n2)c1 [GW659009] | 0
22 | O=C(Nc1ccccc1F)NC1CCN(c2ccnc(Nc3ccc(F)cc3)n2)CC1 [GSK1379800] | 0
23 | Cc1ccc(C(=O)N2CC[C@@H](O)C2)cc1-n1c(C)cc(OCc2ccc(F)cc2F)c(Br)c1=O | 0
24 | CN(C)S(=O)(=O)c1cc(-c2ccc3nccc(-c4cccc(S(N)(=O)=O)c4)c3c2)cnc1N [GSK1669921] | 0
25 | O=c1[nH]cc(-c2ccc(N3CCOCC3)cc2)c2sc(-c3cn[nH]c3)cc12 [GSK2276055] | 0
26 | CCCCc1nn2ncccc2c1-c1ccnc(Nc2ccc(N3CCN(C)CC3)cc2)n1 [GW684941] | 0
27 | O=C(Nc1cccc(-c2nn3ccccc3c2-c2ccnc(Nc3cccc(F)c3)n2)c1)c1c(F)ccc(F)c1Cl [GSK357952] | 3
28 | c1ccc(-c2n[nH]cc2Nc2ccnc3ccccc23)nc1 [GW694077] | 0
29 | COc1cc(Nc2nccc(-c3c(-c4cccc(NC(=O)c5c(F)cccc5F)c4)nn4ncccc34)n2)cc(OC)c1OC [GSK327238] | 18
30 | COc1cccc(C(=O)Nc2cccc(Oc3ccc4nc(NC(=O)C5CC5)cn4n3)c2)c1 | 0
31 | COCCOCCOc1cc2ncc3c4ccc(C#N)cc4[nH]c3c2cc1OC | 13
32 | Nc1ncc(-c2ccc3nccc(-c4ccncc4)c3c2)cc1S(=O)(=O)N1CCOCC1 [GSK1627798] | 0
33 | Cc1cccc(NC(=O)Nc2ccc(Oc3ncnc4ccn(C)c34)cc2)c1 | 0
34 | CN1CCN(Cc2cccc(-c3ccc4c(Nc5ccc(Oc6ccccc6)cc5)ccnc4c3)c2)CC1 [GW578342] | 5
